Many of the other results were omitted from the sample, so hits are more common in it than they were.
Dicer inh – human Dicer pre-microRNA cleavage inhibition; actives 6% (n = 47,000); z-score at 25 µM; Q9UPY3; cat-ELCCA pre-miR-21 Dicer processing, chemiluminescence; hits give high values; in the data active = z-score above about 3, passing the limit was not always enough;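 also: plate controls were vehicle for no effect and no enzyme for full effect; higher signal means more uncleaved substrate so more Dicer inhibition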
Active calls of the source: *.

SMILES | Dicer inh
CSC1=NC(C)(C)Cc2cc3c(cc21)OCCO3 | 3.3*
O=C1OC(c2ccccc2)=N/C1=C/c1cccs1 | -0.63
CCOC(=O)c1cnc(-c2cccs2)nc1Nc1ccc(C)cc1 | -1.3
O=C1Nc2ccccc2/C1=C/c1c[nH]c2ccc([N+](=O)[O-])cc12 | 11
Cn1c2c(c(=O)n(C)c1=O)CN(C1CC1)CN2 | -1.8
CC1=CC(C)(C)Nc2ccc(OC(=O)c3ccccc3Br)cc21 | 4*
CCOC(=O)c1c(C)c2c(=O)[nH]cnc2n1-c1ccccc1 | -0.11
COc1ccc(Nc2c3c4c(c(Br)ccc4n(C)c2=O)C(=O)c2ccccc2-3)cc1 | 0.38
CCOC(=O)CC(=O)CSc1nc(N)c2c3c(sc2n1)CCC3 | -0.06
COc1ccc(CN2CCC(N3CCCCC3)CC2)cc1Br | 3.7*
C=CCOc1ccc(/C(O)=C2/C(=O)C(=O)N(CCCOC)C23C(=O)N(C)c2ccccc23)cc1C (stereo not drawn) | 2.7
O=c1oc2ccccc2c2c1nnn2C1CCCCC1 | -0.64
CCCc1ccc(-n2[nH]nnc2=S)cc1 | 1.9
Fc1ccc(NCc2ccc3c(c2)OCO3)cc1 | 323
Cn1c(NCC(O)CO)nc2c1c(=O)n(Cc1ccccc1Cl)c(=O)n2C (stereo not drawn) | 0.33
O=C(O)CCC(Nc1ncnc2ccccc12)C(=O)O (stereo not drawn) | 1.3
CN(C)c1ccc2c3c(cccc13)C(=O)N(c1ccccc1)C2=O | 3.4*
CC(C)(C)C(=O)/C(C#N)=C/c1c(Cl)cccc1Cl | -0.78
CC(C)C(NC(=O)OCC1c2ccccc2-c2ccccc21)C(=O)O (stereo not drawn) | -1.3
CC1=C(OC(=O)c2c(-c3c(Cl)cccc3Cl)noc2C)C(=O)CC1 | 1.2
CCOC(=O)C1=C(N)Oc2ccc3ccccc3c2C1c1cccc(O)c1 (stereo not drawn) | 3.5*
COc1ccc(Cn2c(=O)c3[nH]cnc3n(-c3ccccc3S(C)=O)c2=O)cc1 (stereo not drawn) | -0.81
Cn1cc(Br)c(C(=O)Nc2nc3ccc4ccccc4c3s2)n1 | 0.9
CC(C)c1ccc(S(=O)(=O)/N=C(\N)CSc2ccc(Cl)cc2)cc1 | -0.68
Cc1cc(C)c2c3c(sc2n1)C(c1ccc(F)c(F)c1)C(C#N)=C(N)O3 (stereo not drawn) | -1.2
SMILES | Dicer inh
FC(F)(F)c1cc(-c2cccs2)nc2cc(-c3ccco3)nn12 | 3.5*
O=C(O)c1ccccc1SC(C(=O)O)c1ccccc1 (stereo not drawn) | 0.18
C/S(=N\S(=O)(=O)c1cccc2nsnc12)c1ncc(C(F)(F)F)cc1Cl (stereo not drawn) | -0.78
Cc1onc(-c2ccccc2Cl)c1C(=O)N=S(C)(C)=O | -2.1
Cc1cc(C(=O)NC(=O)NNc2c(Cl)cncc2Cl)nn1-c1c(Cl)cc(Cl)cc1Cl | 2.4
CCCOc1nnc(-c2ccc(C)c(S(=O)(=O)N(C)C)c2)c2ccccc12 | -1.5
C=CCn1c(SCC(N)=O)nc2c(c1=O)C1(CCCCC1)Cc1ccccc1-2 | 0.59
CCOC(=O)c1sc2nc[nH]c(=O)c2c1C | 4.2*
Cc1cccc2nc(CSc3nnnn3-c3ccccc3)cn12 | 6.5*
CC(C)=NNC(=S)Nc1ccc(C)cc1C | 1.2
CCCCCCCCC(=O)Nc1nc2c(s1)CCc1cc(OC)ccc1-2 | -0.7
O=C(NNS(=O)(=O)c1ccc(-c2ccccn2)s1)Nc1cccc(Cl)c1 | 4*
COc1ccc(C2C(C#N)=C(N)Oc3n[nH]c(-c4ccc5c(c4)OCO5)c32)cc1OC (stereo not drawn) | -5.8
Cc1nn(C(=O)c2ccc(Cl)cc2)c(C)c1Sc1nnnn1-c1ccccc1 | -1.9
N#C/C(=C\Nc1ccccc1)S(=O)(=O)c1ccc(Cl)cc1 | -4.8
CC1CCc2c(sc3nc(-c4ccccc4)[nH]c(=O)c23)C1 (stereo not drawn) | 0.19
O=C(CSC1=NCCc2ccccc21)c1ccc(-c2ccccc2)cc1 | -5.7
O=C(O)c1ccc2c(c1)[C@@H]1C=CC[C@@H]1[C@H](c1ccccc1Br)N2 | 3.1*
CC(=O)/C(N=Nc1cc(Cl)cc(Cl)c1)=C(\C)O | 0.68
CCOc1ccc(C2C3=C(CC(C)(C)CC3=O)OC3=C2C(=O)CC(C)(C)C3)cc1 | 0.37
CCC(=O)NCc1ccc(Cl)cc1Cl | -1.3
CCn1c[n+](CC(O)COc2ccc(F)cc2)c2cc(C)c(C)cc21 (stereo not drawn) | 1.5
CCOC(=O)CCCCCN1C(=O)c2cccc3cccc(c23)C1=O | -0.47
CCOc1ccc(C2c3c(oc4ccc(C)cc4c3=O)C(=O)N2Cc2ccc3c(c2)OCO3)cc1 (stereo not drawn) | 0.86
O=C(NNc1c(Cl)cccc1Cl)NS(=O)(=O)c1ccc(Cl)cc1 | 0.09
SMILES | Dicer inh
CN1c2ccccc2C(C)(C)C12C=Cc1cccc([N+](=O)[O-])c1O2 (stereo not drawn) | 0.3
OCCNc1ccc2ccccc2n1 | 0.45
Cc1ccc(OCCSc2nc3ccccc3o2)cc1 | -1.5
Cc1ccccc1CNCC1CCCO1 (stereo not drawn) | 0.52
Clc1ccc(-c2nc(N3CCCCC3)c(Cl)c(N3CCCCC3)n2)cc1 | -0.63
COc1ccc(Oc2coc3cc(OCCc4ccccc4)ccc3c2=O)cc1 | 1.3
CCOC(=O)c1nnn2c1nc(N/N=C/c1ccc(Cl)cc1)c1ccccc12 | 1.5
CC(=O)NNC(=O)C(C)n1nnc(-c2cc(C(F)(F)F)cc(C(F)(F)F)c2)n1 (stereo not drawn) | -0.56
CCc1ccc(-n2nnnc2/C=C/N(C)C)cc1 | 1.7
CC1=CC(C)C2COC(c3ccc4c(c3)OCO4)C1C2C (stereo not drawn) | 4*
Cc1ccc(S(=O)(=O)N/N=C/c2ccc(Cl)c(Cl)c2)cc1 | -0.62
CC1=N/C(=C/c2ccc(Cl)c(Cl)c2)C(=O)O1 | 3.2*
CCCCOC(=O)C1=C(C)NC2=C(C(=O)CC(C)(C)C2)C1c1cc(Br)c(O)c(OC)c1 (stereo not drawn) | 0.09
COc1cccc(NC2SC(=O)N(c3ccccc3)C2=O)c1 (stereo not drawn) | 49*
COc1ccc2c(c1)c(=O)oc1c(C)c3occ(-c4ccc(F)cc4)c3cc12 | -0.64
CCCN1C(=O)C(NC(C)=O)c2cc(C)cc(C)c21 (stereo not drawn) | 0.87
COc1ccc(OC)c(C2Nc3ccc4ccccc4c3C3=C2C(=O)CC(C)(C)C3)c1 (stereo not drawn) | 1.9
COc1ccccc1C1CC(=O)Nc2cc3c(cc21)OCO3 (stereo not drawn) | -0.42
Cc1nn2c3c(cnc2c1-c1ccccc1)C(=O)CC(c1cccs1)C3 (stereo not drawn) | 4.1
CC(=O)N1N=C(c2ccc(C)cc2)OC1c1cccnc1 (stereo not drawn) | 0.44
Cc1ccc(C)c(S(=O)(=O)N2CCC(C)CC2)c1 | -0.73
CC1=CC(C)=N/C1=C/c1c(O)[nH]c(=O)[nH]c1=O | -1.2
CCS(=O)(=O)c1ccc(O)c(NC(=O)CSCC(=O)O)c1 | 0.39
CCCCc1ccc(NC(=O)Nc2cc(C(C)(C)C)nn2C)cc1 | 1.9
COC(=O)c1scc(S(=O)(=O)C(C)C)c1N | -1.4
SMILES | Dicer inh
COc1ccc(-c2cnc(NCc3cc(Cl)ccc3O)n2C)cc1 | 1.3
O=C(O)c1cccnc1 | 1.2
O=C(Nc1ccc(C(F)(F)F)cc1)N1CCCc2ccccc21 | 0.59
N#Cc1c(Cl)cccc1Oc1ccc(S(=O)(=O)Nc2ccccc2C(=O)NCC2CC2)cc1 | 0.88
CCCCn1c(CCCO)nc2ccccc21 | -0.83
O=c1c(Cl)c(O)c2ccccc2n1Cc1ccccc1 | 0.61
COc1cccc(N2C(=O)C3C4c5ccccc5C(c5ccccc54)C3C2=O)c1 (stereo not drawn) | 3.7*
Cc1ccc(C(=O)OCc2cn(Cc3ccccc3)c3ccc([N+](=O)[O-])cc23)cc1 | -0.25
